Measurements taken from PubChem BioAssay (NCATS).
Values joined by “and” are separate entries in the source; they are usually repeats but may differ in a detail not shown here. Equal entries are not always repeated. Results filed as inconclusive are left out. A call without a number means that no potency is given here. Values without a mark were called inactive. Active and inactive are the calls of the source. The call rests on the fitted dose curve; in most records, active means well fitted cell-killing curve with a large enough effect; inconclusive means small, poorly fitted or top-dose-only effect, or effect the other way; inactive means flat fitted curve, though single readings scatter.

These compounds were tested on CAOV3 (assay: Primary qHTS to identify gynecologic anti-cancer compounds using libraries of approved drugs and bioactive compounds (AID 1345084; further: nearly all actives have a fitted effect of over 55% in size)). Conditions: Gynecologic cancer cell panel viability, ATPlite luminescence, 48 h; series mostly up to 57.5 µM.
Excerpt: National Center for Advancing Translational Sciences [NCATS] Assay Overview: Chemotherapeutic drug responses vary from cancer to cancer and from patient to patient. These variations could be caused by a number of factors including patient genomic background, tumor mutations, tumor heterogeneity, and aspects of drug treatment. Chemotherapeutic drug resistance is also a common issue and can lead to ineffective treatment and patient death. Here we have profiled the cell killing effects of thousands of compounds to characterize the responses in three gynecological cancers, identify cancer-selective compounds, and understand the diversity of responses to these compounds from pan-cancer suppressors to single cell line selective compounds. In this assay, we screened a 7,914 compound drug library that included approved drug and bioactive compounds in six ovarian, three cervical, and […] placental cancer cell lines using the ATPlite assay for cell viability. […] The cervical cancer cell lines included HeLa, Ca Ski, and C-33 A. The placental cancer cell lines included JEG-3. HEK 293T cells were used as the control cell line to determine the selectivity index. ATPlite is a luminescence based assay reliant on the conversion of a luciferase substrate to light in the presence of ATP. As a cytotoxic compound will suppress growth and decrease the number of cells, the concentration of ATP will decrease, and less light signal will be detected in the well.
Assay Protocol Summary: 1,000 cells in 4 uL of media were dispensed into white, solid bottom 1536-well plates using a Multidrop Combi (Thermo Scientific). The Assay plates were incubated for 16 hours at 37 C with 5% CO2 in assay plates, followed by the addition of 23 nL of DMSO or drug dissolved in DMSO. Each compound was assayed in five concentrations (0.092, 0.46, 2.3, 11.5, and 57.5 uM), using the automated Wako 1536 Pin Tool workstation and incubated at 37 C with 5% CO2 48 hours. 4 uL of ATPlite, the ATP monitoring reagent, was then added to the each well of the assay plates using the Multidrop Combi reagent dispenser followed by incubation for 15 minutes at room temperature. The resulting luminescence was measured using the ViewLux plate reader.
Potency means the concentration at half of the fitted maximal effect.

Row | Structure (SMILES) | Potency | activity change, negative = cytotoxicity
1 | CN(C)CCCC1(c2ccc(F)cc2)OCc2cc(C#N)ccc21 (stereo not given) | inactive | –
2 | COc1cc2nc(N3CCN(C(=O)C4CCCO4)CC3)nc(N)c2cc1OC (stereo not given) | inactive | –
3 | O=C(NOCC1CC1)c1ccc(F)c(F)c1Nc1ccc(I)cc1Cl | inactive | –
4 | CCOC(=O)c1c(C)n(C)c2ccc(O)cc12 | inactive | –
5 | CN(C)C(=O)[C@H](O)[C@H](Cc1ccccc1)NC(=O)c1cc2cc(Cl)ccc2[nH]1 | inactive | –
6 | Cc1nc2n(c(=O)c1CCN1CCC(c3noc4cc(F)ccc34)CC1)CCCC2 | inactive | –
7 | Nc1ncn([C@H]2C[C@H](O)[C@@H](CO)O2)c(=O)n1 | inactive | –
8 | CC1=C(C)C(=O)C(C(CCCCCC(=O)O)c2ccccc2)=C(C)C1=O (stereo not given) | inactive | –
9 | CCCCC(CC)COC(=O)C(C#N)=C(c1ccccc1)c1ccccc1 (stereo not given) | inactive | –
10 | CC[C@]1(O)C[C@H]2CN(CCc3c([nH]c4ccccc34)[C@@](C(=O)OC)(c3cc4c(cc3OC)N(C=O)[C@H]3[C@@](O)(C(=O)OC)[C@H](OC(C)=O)[C@]5(CC)C=CCN6CC[C@]43[C@@H]65)C2)C1 | inactive | –
11 | CS(=O)(=O)OCCCCOS(C)(=O)=O | inactive | –
12 | CCN(CCO)CCCC(C)Nc1ccnc2cc(Cl)ccc12 (stereo not given) | – | 21.3% [at 6.55 µM] and 5.51% [at 6.55 µM]
13 | Cc1ccc(S(=O)(=O)NC(=O)NN2CC3CCCC3C2)cc1 (stereo not given) | inactive | –
14 | CC(C)Oc1ccc2c(=O)c(-c3ccccc3)coc2c1 | 22.4 µM (active) | –
15 | CCc1nc(N)nc(N)c1-c1ccc(Cl)cc1 | inactive | –
16 | CN(C)c1ccc(O)c2c1C[C@H]1C[C@H]3[C@H](N(C)C)C(=O)C(C(N)=O)=C(O)[C@@]3(O)C(=O)C1=C2O | inactive | –
17 | COc1cc(C(C)=O)ccc1OCCCN1CCC(c2noc3cc(F)ccc23)CC1 | inactive | –
18 | Cc1nccn1CC1CCc2c(c3ccccc3n2C)C1=O (stereo not given) | inactive | –
19 | CC1(C)CCC(C)(C)c2cc(NC(=O)c3ccc(C(=O)O)cc3)ccc21 | inactive | –
20 | COc1c(O)cc2c(c1O)[C@@H]1O[C@H](CO)[C@@H](O)[C@H](O)[C@H]1OC2=O | inactive | –

Row | Structure (SMILES) | Potency | activity change, negative = cytotoxicity
21 | O=C(O)c1cccnc1Nc1cccc(C(F)(F)F)c1 | inactive | –
22 | Cc1c(C(=O)NN2CCCCC2)nn(-c2ccc(Cl)cc2Cl)c1-c1ccc(Cl)cc1 | inactive | –
23 | O=C(O)c1cccc(-c2noc(-c3ccccc3F)n2)c1 | 10 µM (active) and 11.2 µM (active) | –
24 | Cc1cc2c(s1)Nc1ccccc1N=C2N1CCN(C)CC1 | inactive | –
25 | Cn1c(NCCN(CCO)CCCc2ccc([N+](=O)[O-])cc2)cc(=O)n(C)c1=O | inactive | –
26 | OC(CN1CCN(c2cccc(Cl)c2)CC1)C(c1ccccc1)c1ccccc1 (stereo not given) | inactive | –
27 | C=CCc1cc(OC)c(O)c(C(=O)NCCO)c1 | inactive | –
28 | S=c1nc[nH]c2nc[nH]c12 | inactive | –
29 | c1ccc2[nH]c(-c3cscn3)nc2c1 | inactive | –
30 | Oc1ccc(OCc2ccccc2)cc1 | inactive | –
31 | CCC(C)(Oc1ccc(C2(c3ccc(OC(C)(CC)C(=O)O)cc3)CCCCC2)cc1)C(=O)O (stereo not given) | inactive | –
32 | COCCCN1CCC(NC(=O)c2cc(Cl)c(N)c3c2OCC3)CC1 | inactive | –
33 | CN(c1nccc(=O)[nH]1)C1CCN(c2nc3ccccc3n2Cc2ccc(F)cc2)CC1 | inactive | –
34 | N=C(N=C(N)N)N1CCOCC1 | inactive | –
35 | O=C1CCc2ccc(OCCCCN3CCN(c4cccc(Cl)c4Cl)CC3)cc2N1 | inactive | –
36 | Clc1ccc(C(Cn2ccnc2)OCc2ccc(Sc3ccccc3)cc2)c(Cl)c1 (stereo not given) | inactive | –
37 | CN(C)C(=O)COC(=O)Cc1ccc(OC(=O)c2ccc(N=C(N)N)cc2)cc1 | inactive | –
38 | CCCS(=O)c1ccc2nc(NC(=O)OC)[nH]c2c1 (stereo not given) | inactive | –
39 | CC(C)[C@H](N)C(=O)OCCOCn1cnc2c(=O)[nH]c(N)nc21 | inactive | –
40 | NC(=O)Cc1cccc(C(=O)c2ccccc2)c1N | inactive | –
